# Data: PubChem BioAssay (EPA / NIEHS)
# Records with an inconclusive call do not appear. Active and inactive are the calls of the source. How the source made its calls, unless noted: active means hit-call score of the fitted dose curve at least 0.9, where 1 is the maximum; inactive means score below 0.9.
# Tests used:
# [1] = target: Glucocorticoid receptor (Homo sapiens) (UniProt P04150); assay: ATG_GR_TRANS: Attagene TRANS-FACTORIAL HepG2 Assay for human Glucocorticoid Receptor (GR) (AID 2282978; active means hit-call score of the fitted dose curve at least 0.9, where 1 is the maximum;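 further: activators score as hits since higher reporter transcript over DMSO is fitted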); details: HepG2 Attagene TRANS GR reporter, mRNA transcription
# Outline: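 Multiplexed TRANS reporter system, HepG2; 24 h exposure; RNA → oligo(dT) RT → reporter-specific PCR → 6-FAM primer extension → HpaI cut → CE fluorescence. Gain-of-signal vs DMSO.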
# [2] = target: Bile acid receptor (Homo sapiens) (UniProt Q96RI1); assay: ATG_FXR_TRANS: Attagene TRANS-FACTORIAL HepG2 Assay for Farnesoid X Receptor (FXR) (AID 2282979; active means hit-call score of the fitted dose curve at least 0.9, where 1 is the maximum;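 further: hits raise reporter mRNA above DMSO so AC50 marks FXR activation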); details: HepG2 Attagene TRANS FXR-GAL4 reporter transcription
# Sequence of Bile acid receptor (Homo sapiens) (Q96RI1 whole entry, looked up, the tested form may be a part): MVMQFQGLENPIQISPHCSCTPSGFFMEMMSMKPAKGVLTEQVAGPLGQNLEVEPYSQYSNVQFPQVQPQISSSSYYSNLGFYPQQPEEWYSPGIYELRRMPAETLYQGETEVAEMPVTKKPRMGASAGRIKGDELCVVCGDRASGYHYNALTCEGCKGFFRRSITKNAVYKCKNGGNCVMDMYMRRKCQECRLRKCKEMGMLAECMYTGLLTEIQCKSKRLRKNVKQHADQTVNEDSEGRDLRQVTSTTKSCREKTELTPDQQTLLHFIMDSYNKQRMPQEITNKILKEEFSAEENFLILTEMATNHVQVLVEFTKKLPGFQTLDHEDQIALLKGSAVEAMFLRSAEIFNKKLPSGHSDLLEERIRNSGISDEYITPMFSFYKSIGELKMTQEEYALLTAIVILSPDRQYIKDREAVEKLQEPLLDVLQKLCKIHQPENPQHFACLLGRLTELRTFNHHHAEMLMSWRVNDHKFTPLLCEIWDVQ
# Outline: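 After 24 h chemical treatment of transfected HepG2 cells, GAL4-UAS reporter transcripts driven by an exogenous FXR-GAL4 fusion were measured by RT-PCR and capillary electrophoresis. Increases over DMSO were fitted.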
# [3] = target: Oxysterols receptor LXR-beta (Homo sapiens) (UniProt P55055); assay: ATG_LXRb_TRANS: Attagene TRANS-FACTORIAL HepG2 Assay for human Liver X Receptor beta (LXRb) (AID 2282981; active means hit-call score of the fitted dose curve at least 0.9, where 1 is the maximum); details: HepG2 Attagene TRANS GAL4-LXRb reporter, mRNA
# Sequence of Oxysterols receptor LXR-beta (Homo sapiens) (P55055 whole entry, looked up, the tested form may be a part): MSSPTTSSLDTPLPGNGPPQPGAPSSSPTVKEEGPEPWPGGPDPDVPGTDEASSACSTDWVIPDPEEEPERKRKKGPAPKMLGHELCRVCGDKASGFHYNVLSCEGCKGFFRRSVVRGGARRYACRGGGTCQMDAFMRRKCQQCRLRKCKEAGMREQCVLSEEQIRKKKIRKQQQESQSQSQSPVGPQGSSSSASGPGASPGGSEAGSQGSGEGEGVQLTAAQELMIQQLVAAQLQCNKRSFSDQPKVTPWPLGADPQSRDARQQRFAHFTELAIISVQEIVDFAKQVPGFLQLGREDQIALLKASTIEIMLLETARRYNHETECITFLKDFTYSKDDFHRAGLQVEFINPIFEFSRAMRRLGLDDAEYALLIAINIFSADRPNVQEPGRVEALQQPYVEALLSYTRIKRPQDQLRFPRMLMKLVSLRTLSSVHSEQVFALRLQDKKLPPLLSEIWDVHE
# Outline: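 After 24 h chemical treatment of transfected HepG2 cells carrying exogenous NR-Gal4 chimeras, reporter mRNA was quantified by fluorescent RT-PCR and capillary electrophoresis; activity taken as increase over DMSO controls.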
# [4] = target: Hepatocyte nuclear factor 4-alpha (Homo sapiens) (UniProt P41235); assay: ATG_HNF4a_TRANS: Attagene TRANS-FACTORIAL HepG2 Assay for human Hepatocyte Nuclear Factor 4 alpha (HNF4a) (AID 2282982; active means hit-call score of the fitted dose curve at least 0.9, where 1 is the maximum); details: HepG2 HNF4a transactivation reporter, mRNA readout
# Sequence of Hepatocyte nuclear factor 4-alpha (Homo sapiens) (P41235 whole entry, looked up, the tested form may be a part): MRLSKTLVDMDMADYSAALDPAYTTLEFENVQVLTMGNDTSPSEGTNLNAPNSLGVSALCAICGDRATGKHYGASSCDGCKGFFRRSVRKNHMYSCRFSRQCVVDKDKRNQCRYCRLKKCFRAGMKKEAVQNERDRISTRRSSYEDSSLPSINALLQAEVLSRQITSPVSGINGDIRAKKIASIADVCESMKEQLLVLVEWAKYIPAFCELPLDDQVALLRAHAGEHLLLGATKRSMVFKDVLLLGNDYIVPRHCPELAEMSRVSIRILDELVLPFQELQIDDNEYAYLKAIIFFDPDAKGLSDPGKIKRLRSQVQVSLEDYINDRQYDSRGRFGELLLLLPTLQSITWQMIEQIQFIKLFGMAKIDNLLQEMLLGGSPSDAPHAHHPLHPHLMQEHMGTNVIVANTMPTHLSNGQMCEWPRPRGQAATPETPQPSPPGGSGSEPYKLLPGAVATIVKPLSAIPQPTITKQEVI
# Outline: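 Activity of an exogenous HNF4a–Gal4 fusion scored as induced GAL4-UAS reporter transcripts after 24 h chemical exposure of transfected human HepG2 cells. Read-out via RT-PCR with 6-FAM labelling and capillary electrophoresis; rise over DMSO baseline.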
# [5] = ATG_M_06_TRANS: Attagene TRANS-FACTORIAL HepG2 Assay for M06 Transcription Factor (Internal Marker) (AID 2282983; active means hit-call score of the fitted dose curve at least 0.9, where 1 is the maximum;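 further: reporter transcript level by RT-PCR then capillary electrophoresis fluorescence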); details: HepG2 Attagene TRANS M06 internal marker reporter
# Outline: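 Multi-reporter-transfected HepG2, 24 h treatment; reporter transcripts quantified via RT-PCR, primer-extension labelling and CE. DMSO-normalized gain-of-signal fit.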
# [6] = target: Nuclear receptor subfamily 4 group A member 2 (Homo sapiens) (UniProt P43354); assay: ATG_NURR1_TRANS: Attagene TRANS-FACTORIAL HepG2 Assay for human Nuclear Receptor Related Protein 1 (NURR1) (AID 2282985; active means hit-call score of the fitted dose curve at least 0.9, where 1 is the maximum); details: HepG2 Attagene TRANS reporter, mRNA readout
# Sequence of Nuclear receptor subfamily 4 group A member 2 (Homo sapiens) (P43354 whole entry, looked up, the tested form may be a part): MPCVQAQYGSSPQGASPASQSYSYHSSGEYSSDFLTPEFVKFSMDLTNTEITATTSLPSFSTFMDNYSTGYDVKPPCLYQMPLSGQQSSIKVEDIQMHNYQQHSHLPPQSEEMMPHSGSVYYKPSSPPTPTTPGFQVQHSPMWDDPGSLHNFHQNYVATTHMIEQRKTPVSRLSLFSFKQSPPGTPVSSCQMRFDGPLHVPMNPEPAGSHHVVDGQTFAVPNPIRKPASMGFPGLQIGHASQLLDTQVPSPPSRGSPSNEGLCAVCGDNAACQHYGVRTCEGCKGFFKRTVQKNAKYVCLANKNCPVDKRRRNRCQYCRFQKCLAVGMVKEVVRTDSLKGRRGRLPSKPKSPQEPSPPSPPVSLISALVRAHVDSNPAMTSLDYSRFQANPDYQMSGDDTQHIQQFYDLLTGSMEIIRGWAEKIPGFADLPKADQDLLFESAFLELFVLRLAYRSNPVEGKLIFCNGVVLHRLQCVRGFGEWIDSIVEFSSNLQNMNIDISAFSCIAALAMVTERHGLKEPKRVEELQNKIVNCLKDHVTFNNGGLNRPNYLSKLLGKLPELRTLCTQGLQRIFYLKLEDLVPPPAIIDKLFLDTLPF
# Outline: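 Reporter transcript induction, measured by RT-PCR with fluorescent labelling, HpaI digestion and capillary electrophoresis, after 24 hr dosing of human HepG2 cells transiently expressing an exogenous NR-Gal4 fusion with GAL4-UAS-driven reporters; DMSO as baseline.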
# [7] = target: Transcriptional activator Myb (Homo sapiens) (UniProt P10242); assay: ATG_Myb_CIS: Attagene CIS-FACTORIAL HepG2 Assay for human Myeloblastosis (Myb) Proto-Oncogene Transcription Factor (AID 2282986); details: HepG2 Attagene CIS-FACTORIAL Myb reporter transcription; actives raise or lower the signal
# Sequence of Transcriptional activator Myb (Homo sapiens) (P10242 whole entry, looked up): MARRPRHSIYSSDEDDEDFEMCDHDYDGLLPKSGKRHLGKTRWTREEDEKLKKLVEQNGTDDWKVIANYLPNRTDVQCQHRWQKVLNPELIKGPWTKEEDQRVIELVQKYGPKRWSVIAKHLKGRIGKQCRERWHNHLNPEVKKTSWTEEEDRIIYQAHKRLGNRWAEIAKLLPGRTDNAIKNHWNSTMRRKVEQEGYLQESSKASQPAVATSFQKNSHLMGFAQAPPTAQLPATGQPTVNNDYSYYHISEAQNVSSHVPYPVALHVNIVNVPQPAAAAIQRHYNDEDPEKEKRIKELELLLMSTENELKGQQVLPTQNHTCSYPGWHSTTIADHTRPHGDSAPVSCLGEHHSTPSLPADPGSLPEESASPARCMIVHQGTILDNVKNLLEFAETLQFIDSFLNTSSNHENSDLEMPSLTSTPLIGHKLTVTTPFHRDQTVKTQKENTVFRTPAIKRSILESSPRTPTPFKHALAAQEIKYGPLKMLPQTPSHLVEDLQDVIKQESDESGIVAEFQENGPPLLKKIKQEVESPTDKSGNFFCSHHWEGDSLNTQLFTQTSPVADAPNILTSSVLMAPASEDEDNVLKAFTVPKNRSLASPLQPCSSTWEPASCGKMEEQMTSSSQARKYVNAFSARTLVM
# Outline: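 Endogenous transcription factor activity at a Myb-responsive cis element is reported in human liver HepG2 cells after 24 h chemical treatment. Reporter mRNA is detected by RT-PCR and capillary electrophoresis fluorescence, with DMSO as baseline.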
# [8] = target: Nuclear respiratory factor 1 (Homo sapiens) (UniProt Q16656); assay: ATG_NRF1_CIS: Attagene CIS-FACTORIAL HepG2 Assay for human Nuclear Respiratory Factor 1 (NRF1) Orphan Gene (AID 2282987); details: HepG2 NRF1 cis-element reporter, Attagene multiplex; actives raise or lower the signal
# Sequence of Nuclear respiratory factor 1 (Homo sapiens) (Q16656 whole entry, looked up): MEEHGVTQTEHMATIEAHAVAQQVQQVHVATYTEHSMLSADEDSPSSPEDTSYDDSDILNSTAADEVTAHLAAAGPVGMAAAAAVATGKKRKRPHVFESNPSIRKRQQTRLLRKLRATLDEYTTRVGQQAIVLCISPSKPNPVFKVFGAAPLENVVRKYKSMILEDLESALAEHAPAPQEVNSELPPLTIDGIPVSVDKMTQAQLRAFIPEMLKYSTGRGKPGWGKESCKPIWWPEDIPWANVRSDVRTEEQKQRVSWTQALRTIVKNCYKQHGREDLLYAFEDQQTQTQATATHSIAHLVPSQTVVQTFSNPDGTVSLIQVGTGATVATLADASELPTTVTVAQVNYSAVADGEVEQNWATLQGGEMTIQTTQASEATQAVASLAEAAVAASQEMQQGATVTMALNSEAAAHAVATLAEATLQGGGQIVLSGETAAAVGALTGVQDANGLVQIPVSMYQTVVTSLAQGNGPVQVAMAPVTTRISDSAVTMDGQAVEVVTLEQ
# Outline: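 Human hepatoma HepG2 cells carrying transfected promoter-regulated reporter units were incubated with test chemicals for 24 h. Reporter transcripts were measured by RT-PCR plus capillary electrophoresis, and endpoints derived by bidirectional fitting with DMSO as baseline.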
# [9] = ATG_NFI_CIS: Attagene CIS-FACTORIAL HepG2 Assay for human Nuclear Factor I (NFI) (AID 2282989); details: HepG2 cis-regulatory reporter, NFI response element transcription; actives raise or lower the signal
# Outline: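 After transient transfection of HepG2 with cis-promoter reporter constructs and 24 h dosing, RNA is reverse-transcribed, amplified, 6-FAM end-labelled and HpaI-digested before capillary analysis. Bidirectional curve fitting against DMSO.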
# [10] = target: Myc proto-oncogene protein (Homo sapiens) (UniProt P01106); assay: ATG_Myc_CIS: Attagene CIS-FACTORIAL HepG2 Assay for human Myelocytomatosis (Myc) Proto-Oncogene Transcription Factor (AID 2282990); details: HepG2, Attagene cis-reporter transcription factor activity; actives raise or lower the signal
# Sequence of Myc proto-oncogene protein (Homo sapiens) (P01106 whole entry, looked up): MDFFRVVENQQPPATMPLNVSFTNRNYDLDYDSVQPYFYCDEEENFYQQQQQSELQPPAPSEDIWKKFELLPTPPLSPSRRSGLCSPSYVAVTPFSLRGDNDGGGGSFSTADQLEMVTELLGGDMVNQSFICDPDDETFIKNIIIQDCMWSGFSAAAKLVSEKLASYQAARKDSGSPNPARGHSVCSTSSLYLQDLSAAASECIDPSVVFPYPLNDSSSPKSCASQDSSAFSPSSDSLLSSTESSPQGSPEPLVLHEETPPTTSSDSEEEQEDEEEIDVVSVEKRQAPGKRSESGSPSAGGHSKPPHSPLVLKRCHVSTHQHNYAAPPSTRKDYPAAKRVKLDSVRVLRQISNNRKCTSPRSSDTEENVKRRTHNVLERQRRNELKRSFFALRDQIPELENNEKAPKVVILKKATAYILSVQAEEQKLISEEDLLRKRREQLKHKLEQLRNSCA
# Outline: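 Cells of the HepG2 human liver line bear multiple cis-driven reporter transcription units. Reporter mRNA after 24 h exposure is reverse-transcribed, amplified, labelled and resolved by capillary electrophoresis, with gain- or loss-of-signal fitting relative to DMSO.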
# [11] = ATG_NF_kB_CIS: Attagene CIS-FACTORIAL HepG2 Assay for human Nuclear Factor Kappa B (NF-kB) (AID 2282991); details: HepG2 Attagene cis-factorial NF-kB reporter mRNA; actives raise or lower the signal
# Outline: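 Multiplexed cis-reporter assay in transiently transfected HepG2. 24 h treatment; RNA isolated, RT-PCR, labelled fragments resolved by CE. DMSO baseline.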
# [12] = ATG_NRF2_ARE_CIS: Attagene CIS-FACTORIAL HepG2 Assay for human Nuclear Factor Erythroid 2 Related Factor 2 (NFR2) response to Antioxidant Response Elements (ARE) (AID 2282992); details: HepG2 Attagene ARE/NRF2 reporter, transcription factor activity; actives raise or lower the signal
# Outline: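 Endogenous transcription factor activity in human liver HepG2 cells is tracked via a cis-element-driven reporter within a multiplexed set. mRNA induction is read by RT-PCR and capillary electrophoresis after 24 h, with DMSO as baseline.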
# [13] = ATG_Oct_MLP_CIS: Attagene CIS-FACTORIAL HepG2 Assay for human Octamer-Binding Transcription Factor (Oct) (AID 2282993); details: HepG2 Attagene cis-factorial Oct reporter, mRNA; actives raise or lower the signal
# Outline: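 Cells of the HepG2 line express promoter-controlled reporter sequences whose mRNA levels, after 24 h treatment, are measured by RT-PCR and capillary electrophoresis. Increases and decreases are scored relative to DMSO.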
# [14] = target: Cellular tumor antigen p53 (Homo sapiens) (UniProt P04637); assay: ATG_p53_CIS: Attagene CIS-FACTORIAL HepG2 Assay for human p53 Transcription Factor (AID 2282994); details: HepG2 p53 cis-element reporter, Attagene mRNA; actives raise or lower the signal
# Sequence of Cellular tumor antigen p53 (Homo sapiens) (P04637 whole entry, looked up, the tested form may be a part): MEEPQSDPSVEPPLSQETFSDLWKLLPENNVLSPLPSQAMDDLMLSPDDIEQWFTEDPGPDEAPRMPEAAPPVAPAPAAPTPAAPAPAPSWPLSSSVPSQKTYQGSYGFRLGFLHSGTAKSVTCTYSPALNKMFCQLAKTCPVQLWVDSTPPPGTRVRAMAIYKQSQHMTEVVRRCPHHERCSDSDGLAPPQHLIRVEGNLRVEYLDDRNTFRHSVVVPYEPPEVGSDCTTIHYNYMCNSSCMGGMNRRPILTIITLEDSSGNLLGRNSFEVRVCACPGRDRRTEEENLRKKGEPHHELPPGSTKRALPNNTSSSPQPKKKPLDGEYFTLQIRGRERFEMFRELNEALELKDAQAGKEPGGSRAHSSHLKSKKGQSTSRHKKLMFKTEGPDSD
# Outline: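 Steps: transfect HepG2 with multiplexed cis reporter constructs; dose chemicals 24 h; extract RNA, reverse-transcribe, PCR-amplify reporter sequences; FAM-label, HpaI-digest, resolve fragments by CE. Activity fitted both directions relative to DMSO.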
# [15] = BSK_3C_TissueFactor: BioMAP Diversity Plus: 3C Assay for Tissue Factor Biomarker Activity (AID 2282997); details: BioMAP 3C HUVEC, tissue factor biomarker readout; actives raise or lower the signal
# Outline: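 In this endothelial system, HUVEC are treated for 24 h and Tissue Factor is assessed by ELISA, normalised to DMSO.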
# [16] = BSK_3C_uPAR: BioMAP Diversity Plus: 3C Assay for Urokinase-type plasminogen activator receptor (uPAR) Biomarker Activity (AID 2282998); details: BioMAP 3C HUVEC, uPAR biomarker ELISA; actives raise or lower the signal
# Outline: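 Endothelial primary cells of human umbilical vein origin received test chemical; 24 h later uPAR was assayed by ELISA. Fitting was bidirectional, DMSO as negative control.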
# [17] = BSK_4H_Eotaxin3: BioMAP Diversity Plus: 4H Assay for Eotaxin 3 Biomarker Activity (AID 2283000); details: primary human endothelial cells (HUVEC); actives raise or lower the signal;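 on outcome: CCL26 protein level quantified by ELISA in parallel with SRB cytotoxicity check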
# Outline: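 ELISA quantitation of CCL26 (Eotaxin-3) protein from chemically dosed human vascular endothelial cells at 24 h; increases and decreases both scored relative to DMSO-treated baseline.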
# [18] = target: human Peroxisome Proliferator-activated Receptor alpha (PPARa), PPARA (gene 5465) (UniProt Q07869); assay: ATG_PPARa_TRANS: Attagene TRANS-FACTORIAL HepG2 Assay for human Peroxisome Proliferator-activated Receptor alpha (PPARa) (AID 2283001; active means hit-call score of the fitted dose curve at least 0.9, where 1 is the maximum;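 on AC50: potency for gain of reporter signal over DMSO so agonist or activator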)
# Sequence of human Peroxisome Proliferator-activated Receptor alpha (PPARa), PPARA (gene 5465) (Q07869 whole entry, looked up, the tested form may be a part): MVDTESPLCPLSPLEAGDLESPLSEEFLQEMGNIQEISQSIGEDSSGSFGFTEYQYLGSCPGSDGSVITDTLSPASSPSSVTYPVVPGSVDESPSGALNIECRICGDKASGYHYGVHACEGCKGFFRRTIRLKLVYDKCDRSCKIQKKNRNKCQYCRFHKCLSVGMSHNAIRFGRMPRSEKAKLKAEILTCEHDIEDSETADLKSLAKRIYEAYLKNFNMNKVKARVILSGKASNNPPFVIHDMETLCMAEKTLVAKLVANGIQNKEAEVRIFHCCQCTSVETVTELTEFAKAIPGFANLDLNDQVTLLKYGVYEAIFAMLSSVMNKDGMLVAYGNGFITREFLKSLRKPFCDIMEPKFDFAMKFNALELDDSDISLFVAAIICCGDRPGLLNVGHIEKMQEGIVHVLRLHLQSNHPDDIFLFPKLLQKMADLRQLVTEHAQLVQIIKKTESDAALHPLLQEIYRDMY
# Outline: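 Reporter transcripts quantified by RT-PCR plus capillary electrophoresis after 24 h treatment, fitted upward relative to DMSO. Cells: human HepG2 transiently carrying multiple GAL4-UAS reporter units driven by NR-Gal4 chimeras.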
# [19] = ATG_M_32_TRANS: Attagene TRANS-FACTORIAL HepG2 Assay for M32 Transcription Factor (Internal Marker) (AID 2282984; active means hit-call score of the fitted dose curve at least 0.9, where 1 is the maximum;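 further: transcript level of a background control reporter unit measured by RT-PCR and capillary electrophoresis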); details: HepG2 Attagene TRANS M32 internal marker reporter
# Outline: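 Internal background reporter in transfected HepG2: after 24 h chemical exposure, RNA reverse-transcribed, reporter cDNA amplified, fluorescently labelled and HpaI-cut, then sized by capillary electrophoresis. Gain of signal fitted against DMSO control.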
# [20] = BSK_3C_VCAM1: BioMAP Diversity Plus: 3C Assay for Vascular cell adhesion molecule 1 (VCAM1) Biomarker Activity (AID 2282999); details: BioMAP 3C HUVEC, VCAM1 ELISA, cytokine-stimulated; actives raise or lower the signal
# Outline: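 Activity fitted in both directions relative to DMSO, with ELISA measurement of the surface marker on primary HUVEC (3C) at 24 h post-treatment; parallel SRB staining (0.1% SRB, TCA-fixed, 560 nm) flagged overt cytotoxicity.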
smiles,measurement,setting,value
COc1cccc(-c2ccc(/C=C\CN3CCCCCC3)cc2Cl)c1,outcome,[1],inactive
same,outcome,[2],inactive
same,outcome,[3],inactive
same,outcome,[4],inactive
same,outcome,[5],inactive
same,outcome,[6],inactive
same,outcome,[7],inactive
same,outcome,[8],inactive
same,outcome,[9],inactive
same,outcome,[10],inactive
same,outcome,[11],inactive
same,AC50,[12],9.89 µM (active)
same,AC50,[13],11 µM (active)
same,outcome,[14],inactive
same,AC50,[15],31.5 µM (active)
same,AC50,[16],24.3 µM (active)
same,AC50,[17],28 µM (active)
same,outcome,[18],inactive
COCCOc1cc2cc(C(=O)NC3CCN(C(C)C)CC3)n(CC(=O)Nc3ccc(Cl)cn3)c2cn1,outcome,[1],inactive
same,outcome,[2],inactive
same,outcome,[4],inactive
same,outcome,[5],inactive
same,outcome,[19],inactive
same,outcome,[7],inactive
same,outcome,[8],inactive
same,outcome,[9],inactive
same,outcome,[10],inactive
same,AC50,[11],180 µM (active)
same,AC50,[12],72.9 µM (active)
same,AC50,[13],119 µM (active)
same,outcome,[15],inactive
same,outcome,[16],inactive
same,outcome,[17],inactive
same,outcome,[18],inactive
COCCOCCOCCOC,outcome,[1],inactive
same,outcome,[4],inactive
same,outcome,[5],inactive
same,outcome,[19],inactive
same,outcome,[6],inactive
same,outcome,[7],inactive
same,outcome,[8],inactive
same,outcome,[9],inactive
same,outcome,[10],inactive
same,outcome,[11],inactive
same,outcome,[12],inactive
same,outcome,[13],inactive
same,outcome,[14],inactive
same,outcome,[15],inactive
same,outcome,[16],inactive
same,outcome,[20],inactive
same,outcome,[18],inactive
Cc1ccc(N)cc1O,outcome,[1],inactive
same,outcome,[4],inactive
same,outcome,[5],inactive
same,outcome,[7],inactive
same,outcome,[8],inactive
same,outcome,[9],inactive
same,outcome,[10],inactive
same,AC50,[12],22.3 µM (active)
same,outcome,[13],inactive
same,outcome,[15],inactive
same,outcome,[16],inactive
same,outcome,[20],inactive
same,AC50,[17],20 µM (active)
same,outcome,[18],inactive
CC(C)=CCC/C(C)=C\CO,outcome,[1],inactive
same,outcome,[2],inactive
same,outcome,[3],inactive
same,outcome,[5],inactive
same,outcome,[19],inactive
same,outcome,[6],inactive
same,outcome,[7],inactive
same,outcome,[8],inactive
same,outcome,[9],inactive
same,outcome,[10],inactive
same,AC50,[12],100 µM (active)
same,outcome,[13],inactive
same,outcome,[15],inactive
same,outcome,[16],inactive
same,outcome,[17],inactive
same,outcome,[18],inactive
CCCN(C1CCN(C(=O)C2CCNCC2)CC1)[C@@H]1CCc2ccc(OC)cc2C1,outcome,[1],inactive
same,outcome,[3],inactive
same,outcome,[4],inactive
same,outcome,[19],inactive
same,outcome,[6],inactive
same,outcome,[7],inactive
same,outcome,[8],inactive
same,outcome,[9],inactive
same,AC50,[10],175 µM (active)
same,AC50,[11],186 µM (active)
same,AC50,[12],26.2 µM (active)
same,AC50,[13],178 µM (active)
same,AC50,[14],155 µM (active)
same,outcome,[15],inactive
same,outcome,[16],inactive
same,outcome,[17],inactive
same,AC50,[18],146 µM (active)
CC(C)CCCCCCCOC(=O)CCCCC(=O)OCCCCCCCC(C)C,outcome,[1],inactive
same,outcome,[4],inactive
same,outcome,[19],inactive
same,outcome,[7],inactive
same,outcome,[8],inactive
same,outcome,[9],inactive
same,outcome,[10],inactive
same,outcome,[11],inactive
same,outcome,[12],inactive
same,outcome,[13],inactive
same,outcome,[14],inactive
same,outcome,[15],inactive
same,outcome,[16],inactive
same,outcome,[20],inactive
CNCc1ccc(NC(=O)c2c[nH]c3c2C(=O)CCC3)cc1,outcome,[1],inactive
same,outcome,[3],inactive
same,outcome,[4],inactive
same,outcome,[5],inactive
same,outcome,[19],inactive
same,outcome,[6],inactive
same,outcome,[7],inactive
same,outcome,[8],inactive
same,outcome,[9],inactive
same,outcome,[10],inactive
same,outcome,[11],inactive
same,AC50,[12],56.6 µM (active)
same,outcome,[13],inactive
same,outcome,[14],inactive
same,outcome,[15],inactive
same,outcome,[16],inactive
